The list is not random: actives were taken first. Their share in the collection is about 18%.
IL1B secr inh: qHTS for Inhibitors of Inflammasome Signaling: IL-1-beta AlphaLISA Primary Screen; AID 743279, 2014; 360,000 tested, 4.7% active; THP-1 LPS/ATP IL-1B secretion, AlphaLISA, 16 h; hits give low values; activity change, % at 57.5 µM; in the data active = activity change below about -50%; inconclusive = mostly about -30% to -49%
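THP-1 cells pretreated 1 hr with compounds (up to 57.5 uM final), then stimulated with LPS (250 ng/mL final) plus ATP (1.25 mM final); secreted IL-1B measured by AlphaLISA after 16 hr, decreased signal indicating inhibition.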
TDP1 cell noCPT: qHTS for Inhibitors of human tyrosyl-DNA phosphodiesterase 1 (TDP1): qHTS in cells in absence of CPT; DT40 Tdp1-/- hTDP1 cells, no CPT, ATP luminescence, 48 h; Potency, µM (doses to about 46.2 µM), for inactives: at the top dose activity change, negative = growth inhibition, most hits filed as inhibitors; 420,000 tested, 15% active; AID 686978, 2013; also: potency is read from the fitted curve at half-maximal effect; nearly all actives have a fitted effect of over 55% in size
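Stably hTDP1-transfected Tdp1-null chicken DT40 cells were treated with library compounds minus camptothecin and grown for at least 48 hr at 37 °C, after which cellular ATP was quantified by luminescence.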
TDP1 cell CPT: qHTS for Inhibitors of human tyrosyl-DNA phosphodiesterase 1 (TDP1): qHTS in cells in presence of CPT. 420,000 tested, 12% active. Potency, µM (titrated, usually from 46.2 µM), inactives show at the top dose activity change, negative = growth inhibition, actives largely listed as inhibitors. AID 686979, 2013. chicken DT40 Tdp1-/-;hTDP1 cells + 20 nM CPT, ATP luminescence, 48 h; also: potency is read from the fitted curve at half-maximal effect; nearly all actives have a fitted effect of over 55% in size
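Cell growth measured by CellTiter-Glo luminescence after a minimum 48 h, 37 C compound exposure with 20 nM CPT in Tdp1-knockout DT40 cells stably expressing hTDP1, seeded 400/well; qHTS titration format.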
Gal4-VP16 FLuc: VP16 counterscreen qHTS for inhibitors of ROR gamma transcriptional activity; Potency, µM (titrated, usually from 53.6 µM), for the others: at the top dose activity, negative = inhibition, hits mostly inhibitors; Drosophila S2 Gal4-VP16 UAS-luciferase, luminescence, 20 h; 310,000 tested, 3.5% active;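 also: Gal4-VP16 expression switched on by copper sulfate through the metallothionein promoter; potency is read from the fitted curve at half-maximal effect; nearly all actives have a fitted effect of over 50% in size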
LDHA block: qHTS assay for inhibitors of human lactate dehydrogenase; activity change, % (values are at about 110 or 230 µM); L-lactate dehydrogenase A chain (Homo sapiens), P00338; purified LDHA, NADH/diaphorase-resazurin fluorescence; hits give low values; 480,000 tested, 0.15% active; in the data active = activity change below about -30%; inconclusive = mostly about -25% to -30%;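 also: plate controls were DMSO wells for no effect and wells without enzyme for full effect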
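Enzyme activity of human lactate dehydrogenase 5 (2 nM; 0.06 mM NADH, 0.2 mM pyruvate, 5 min, RT) is measured via a resazurin/diaphorase fluorescence readout of residual NADH.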
RORgamma inh: qHTS for inhibitors of ROR gamma transcriptional activity | Potency, µM (highest dose often 53.6 µM), for the others: top-dose activity change, negative = inhibition, hits mostly inhibitors | Drosophila S2 Gal4-RORgamma UAS-luciferase reporter, 20 h | AID 2551, 2010 | 310,000 tested, 5.4% active; also: potency is read from the fitted curve at half-maximal effect; nearly all actives have a fitted effect of over 60% in size
Target sequence (P51450 whole entry, looked up, the tested form may be a part): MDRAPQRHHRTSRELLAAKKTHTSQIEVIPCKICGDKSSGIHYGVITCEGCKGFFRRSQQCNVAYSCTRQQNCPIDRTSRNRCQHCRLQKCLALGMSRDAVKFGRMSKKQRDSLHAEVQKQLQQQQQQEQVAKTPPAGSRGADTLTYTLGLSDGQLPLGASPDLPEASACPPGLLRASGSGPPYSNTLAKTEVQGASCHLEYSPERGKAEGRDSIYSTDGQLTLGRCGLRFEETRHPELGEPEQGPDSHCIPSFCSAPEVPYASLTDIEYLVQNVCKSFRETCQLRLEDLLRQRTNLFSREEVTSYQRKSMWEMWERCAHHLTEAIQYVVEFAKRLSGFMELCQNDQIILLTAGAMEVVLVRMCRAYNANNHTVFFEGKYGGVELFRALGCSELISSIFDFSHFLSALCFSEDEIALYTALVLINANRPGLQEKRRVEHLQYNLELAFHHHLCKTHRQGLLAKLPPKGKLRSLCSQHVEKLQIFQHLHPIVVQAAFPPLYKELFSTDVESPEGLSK
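Compounds are pin-transferred onto Drosophila Schneider cells expressing a copper-inducible Gal4–ROR gamma transactivation domain fusion. After 1 hr, copper sulfate is added to 700 uM final; luciferase is read 20 hr later.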
The depositor's hits bear a star; [ ] = remark or other dose. Unless noted, calls follow the shape of the dose curve; as a rule, active = well fitted curve in the direction sought with a large enough effect; inconclusive = small, poorly fitted or top-dose-only effect, or another doubt; inactive = no such curve, though single readings can be large; an effect the other way counts as inactive or inconclusive. Unless noted, % is scaled to controls: 0 for no effect and ±100 for the full control effect.

CCN(CC)CCN(C(=O)c1ccc2c(c1)OCCO2)c1nc2cc3c(cc2s1)OCO3 was read as IL1B secr inh -28, TDP1 cell noCPT -15%, TDP1 cell CPT -25%, Gal4-VP16 FLuc 0%, LDHA block 1 and RORgamma inh 25%.
`O=C(NC1CC1)C1CCN(C2=NS(=O)(=O)c3ccccc32)CC1` gave LDHA block 0.
`COc1ccccc1N(CC(=O)NCc1ccco1)S(=O)(=O)c1ccc(C)cc1` gave IL1B secr inh -85*, TDP1 cell noCPT -2%, TDP1 cell CPT -21%, Gal4-VP16 FLuc -1%, LDHA block 2 and RORgamma inh 39%.
For Cc1cc(C)cc(NC(=O)CCc2ncc(-c3ccc(Cl)cc3)o2)c1 the results were LDHA block 2.
Screening COc1ccc(CCNC(=O)c2cc(S(=O)(=O)N3CCc4ccccc43)ccc2F)cc1OC returned IL1B secr inh -7, TDP1 cell noCPT 6.5µM*, TDP1 cell CPT 12µM* and LDHA block -4.
CCc1ccc(OCC(=O)Nc2ccncc2)c(Br)c1 was read as IL1B secr inh -9, TDP1 cell noCPT 10µM*, TDP1 cell CPT inconclusive, Gal4-VP16 FLuc inconclusive, LDHA block -1 and RORgamma inh 44%.
For Clc1ccccc1-c1ccc2ncnc(NCc3ccc4c(c3)OCO4)c2c1 the results were LDHA block 2.
Screening CS(=O)(=O)c1ccc2nc(NC(=O)Nc3ccc(Cl)c(Cl)c3)sc2c1 returned IL1B secr inh 0, TDP1 cell noCPT 9.2µM*, TDP1 cell CPT inconclusive, Gal4-VP16 FLuc -4%, LDHA block -8 and RORgamma inh 6%[10 µM].
Screening S=C(Nc1cccc(Cl)c1)N(Cc1ccccc1)Cc1ccccc1 returned LDHA block 2.
`Cc1ccc(NC(=S)NNC(=O)c2csc(C)c2)cc1` gave LDHA block 11.
For COc1cccc(/C=C(/SCC(=O)O)c2nc3ccccc3s2)c1 the results were LDHA block 15.
`COc1ccccc1CNS(=O)(=O)c1ccc(N2C(=O)C(C)CS2(=O)=O)cc1` (stereo not drawn) gave LDHA block -6.
COc1ccc(-c2c(-c3ccc(O)cc3O)n[nH]c2C)cc1OC was read as IL1B secr inh 16, TDP1 cell noCPT 18µM*, TDP1 cell CPT inconclusive, Gal4-VP16 FLuc 1%, LDHA block 6 and RORgamma inh -29%.
`S=C(Nc1ccc(Cl)cc1)c1nc2ccccc2[nH]1` gave IL1B secr inh -3, TDP1 cell noCPT inconclusive, TDP1 cell CPT inconclusive, Gal4-VP16 FLuc 20µM*, LDHA block -7 and RORgamma inh 11µM*.
Cc1cccc(NC(=S)NCc2ccc(Cl)cc2)c1 was read as LDHA block -4.
Screening CC1CCN(C(=O)CSc2nc(N)c3c4c(sc3n2)CN(C)CC4)CC1 returned IL1B secr inh -7, TDP1 cell noCPT 21µM*, TDP1 cell CPT inconclusive, Gal4-VP16 FLuc -3%, LDHA block 1 and RORgamma inh 2%.
Screening O=C(C[C@H]1C[C@H](C(=O)N2CCCCC2)[C@@]2(CCc3ccccc3)c3[nH]c4ccc(Cl)cc4c3CCN2C1=O)NCCc1ccccn1 returned IL1B secr inh 0, TDP1 cell noCPT 18µM*, TDP1 cell CPT inconclusive and LDHA block -6.
NS(=O)(=O)c1ccc(CCN2C(=O)/C(=C\c3ccc(Cl)cc3)SC2=S)cc1 was read as IL1B secr inh -85*, TDP1 cell noCPT 6.5µM*, TDP1 cell CPT 6.5µM*, Gal4-VP16 FLuc -24%, LDHA block -8 and RORgamma inh -17%.
`COC(=O)c1cn(C(=O)c2ccc(F)cc2)c2ccccc12` gave IL1B secr inh -14, TDP1 cell noCPT 2%, TDP1 cell CPT -3% and LDHA block -2.
For CCN(CC)S(=O)(=O)c1cc(NC(=O)COC(=O)c2cc(C)nc3ccccc23)ccc1C the results were LDHA block 8.
CCCNC(=O)C1(C)CCCN(Cc2ccccc2-c2ccccc2)C1 (stereo not drawn) was read as IL1B secr inh 23, TDP1 cell noCPT inconclusive, TDP1 cell CPT inconclusive and LDHA block -5.
Screening Fc1nc(F)c(F)c(Sc2nc3ccccc3s2)c1F returned LDHA block 10.
Screening Cc1cccc(NC(=S)NCCO)c1C returned IL1B secr inh 18, TDP1 cell noCPT -3%, TDP1 cell CPT -11%, Gal4-VP16 FLuc -5%, LDHA block -8 and RORgamma inh -16%.
CN1CCN(c2nc(-c3ccccc3)nc(-c3ccc(F)cc3)c2C#N)CC1 was read as IL1B secr inh -61*, TDP1 cell noCPT inconclusive, TDP1 cell CPT inconclusive, Gal4-VP16 FLuc -6%, LDHA block 0 and RORgamma inh -2%.
CCc1sc(C(=O)NCCc2ccc(S(N)(=O)=O)cc2)cc1C was read as IL1B secr inh -2, TDP1 cell noCPT 2%, TDP1 cell CPT -5%, Gal4-VP16 FLuc 2%, LDHA block -3 and RORgamma inh inconclusive.
Screening O=C(O)c1c[nH]c2ccccc12 returned LDHA block 11.
COc1ccc(Cl)cc1Cn1c(C)c(C(=O)NCc2cccc(C(F)(F)F)c2)sc1=O was read as IL1B secr inh -59*, TDP1 cell noCPT inconclusive, TDP1 cell CPT inconclusive and LDHA block -3.
`O=C1CC[C@@H](OCc2ccccc2)CCN1CC[C@H](Sc1ccccc1)c1ccccc1` gave IL1B secr inh 21, TDP1 cell noCPT 18µM*, TDP1 cell CPT 16µM*, Gal4-VP16 FLuc -14%, LDHA block 1 and RORgamma inh -18%.
CCOc1ccc(-c2noc(-c3csc([C@@H]4C[C@H](O)[C@@H](CO)O4)n3)n2)cc1 was read as IL1B secr inh -10, TDP1 cell noCPT 23µM*, TDP1 cell CPT inconclusive and LDHA block -7.

Bioassay records deposited in PubChem by National Center for Advancing Translational Sciences (NCATS).
